Hsp90 block = tumor Hsp90 inhibitors, primary screen, cell lysate, fluorescence polarization, NCI-N417 lysate | inhibition, % at 30 µM | Cy3B-geldanamycin FP displacement | 64,000 tested, 0.35% active | AID 429, 2006 | Heat shock protein HSP 90-alpha (Homo sapiens), P07900;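 active = inhibition above 50%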
CatL block = inhibitors of human cathepsin L, biochemical; Procathepsin L (Homo sapiens), P07711; purified cathepsin L, fluorogenic substrate, fluorescence; inhibition, %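 (tested at 10 µM)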; 58,000 tested, 0.17% active; in the data active = inhibition above about 45%
Target sequence (P07711 114-288 limits assumed): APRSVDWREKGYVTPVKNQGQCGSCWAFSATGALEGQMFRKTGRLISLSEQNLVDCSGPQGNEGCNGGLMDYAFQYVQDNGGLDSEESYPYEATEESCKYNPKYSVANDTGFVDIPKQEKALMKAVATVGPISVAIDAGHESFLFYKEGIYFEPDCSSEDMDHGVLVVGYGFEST
Target sequence (P07711 292-333 limits assumed): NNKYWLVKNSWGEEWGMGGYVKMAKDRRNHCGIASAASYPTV
CatB mix inh = cathepsin B inhibitors from pooled compounds, primary screen, biochemical, compound mixtures, AMC fluorescence; Purified cathepsin B, AMC dipeptide fluorescence; 62,000 tested, 0.06% active; inhibition, %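 (ten-compound pools at 5 µM per compound and 50 µM total)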; P07858; in the data active = inhibition above about 22%, passing the limit was not always enough
CatS inh = inhibitors of human cathepsin S, biochemical, compound mixtures; P25774; recombinant cathepsin S, AMC dipeptide fluorescence, pooled mixtures; inhibition, %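 (tested at 5 µM per compound within 10-compound mixtures)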; 62,000 tested, 0.06% active; AID 501, 2006; in the data active = inhibition above about 32%, passing the limit was not always enough
mHtt clearance = clearance of mutant huntingtin inclusions, primary screen, imaging, HeLa Exon1htt(103Q)mCFP, confocal imaging | inhibition, % at 1.5 µM | 47,000 tested, 0.42% active | aggregate imaging; zero = plate's median compound well | AID 853, 2007;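 active = inhibition of aggregate fluorescence above about 70%, also judged a hit by eye on the cell image, limit read from the data, passing the limit was not always enough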;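 note: cells exposed to compound for three days before fixation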
CatB inh = human cathepsin B inhibitors, primary screen, biochemical, fluorogenic substrate. purified cathepsin B, fluorescence. inhibition, %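 (tested at 10 µM)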. AID 453, 2006. P07858. 63,000 tested, 0.1% active; in the data active = inhibition above about 21%
Large screens that a line does not name were inactive. Compounds with a hit are over-represented: about 0.71% of the library has one in this group of screens.

COc1cc(C=C(C#N)C#N)cc(O)c1O	Hsp90 block 69 (no result: CatL block, CatB mix inh, CatS inh, mHtt clearance, CatB inh)
CCN1C[C@]2(C)CC[C@H](O)[C@@]34C5C[C@@H]6[C@@H](OC)C[C@@](O)(C5[C@H]6O)[C@@H](CC23)C14 (stereo partly drawn)	none (no result: CatL block, CatB mix inh, CatS inh, mHtt clearance, CatB inh)
O=C(CCCOc1ccc(Cl)cc1Cl)N1CCC2(CC1)OCCO2	none
Cn1ncnc2c(=O)n(C)c(=O)nc1-2	Hsp90 block 91, CatL block 85, CatB mix inh 80, CatS inh 70, CatB inh 83 (no result: mHtt clearance)
CN(C)[C@@H]1C(=O)C(C(N)=O)=C(O)[C@@]2(O)C(=O)C3=C(O)c4c(O)cccc4[C@@](C)(O)[C@H]3C[C@@H]12	Hsp90 block 72 (no result: mHtt clearance, CatB inh)
CN(C)[C@@H]1C(=O)C(C(N)=O)=C(O)[C@@]2(O)C(=O)C3=C(O)c4c(O)ccc(Cl)c4[C@@](C)(O)C3C[C@@H]12 (stereo partly drawn)	none (no result: mHtt clearance)
CCCCCCCCCCCCCC(=O)O[C@@H]1[C@@H](C)[C@@]2(O)[C@@H](C=C(CO)C[C@@]3(O)C(=O)C(C)=C[C@@H]23)C2C(C)(C)[C@@]21OC(C)=O (stereo partly drawn)	none (no result: CatL block, CatB mix inh, CatS inh, mHtt clearance, CatB inh)
CC(C)(C)c1cc(C=C(C#N)C#N)cc(C(C)(C)C)c1O	none (no result: CatL block, CatB mix inh, CatS inh, mHtt clearance, CatB inh)
O=C(NC1(C(F)(F)F)Oc2ccc(Cl)cc2O1)N1CCC2(CC1)OCCO2 (stereo not drawn)	Hsp90 block 64 (no result: mHtt clearance)
CN(C)C(=O)CSc1nnc([C@@H](N)Cc2ccccc2)o1	CatL block 103
N[C@@H](Cn1cc(I)c(=O)[nH]c1=O)C(=O)O	none (no result: CatL block, CatB mix inh, CatS inh, mHtt clearance, CatB inh)
CC(O)C(C)OC(=O)[C@@H]1C[C@@H]2c3cccc4c3c(cn4C(C)C)C[C@H]2N(C)C1 (stereo partly drawn)	none (no result: CatL block, CatB mix inh, CatS inh, mHtt clearance, CatB inh)
N#CC(=Cc1ccc(O)c(O)c1)C(N)=S	Hsp90 block 52 (no result: CatL block, CatB mix inh, CatS inh, mHtt clearance, CatB inh)
C[C@]12CC[C@H]3[C@@H](CCC4C[C@H](O)CC[C@@]43C)[C@@H]1CC[C@@H]2O (stereo partly drawn)	none (no result: CatL block, CatB mix inh, CatS inh, mHtt clearance, CatB inh)
N#CC(C#N)=Cc1ccc(O)c(O)c1	Hsp90 block 63 (no result: CatL block, CatB mix inh, CatS inh, mHtt clearance, CatB inh)
C[C@H]1CCCC(=O)CCCCCc2cc(O)cc(O)c2C(=O)O1	Hsp90 block 88 (no result: mHtt clearance)

Assay outcomes from PubChem.
